# Values without a mark were called inactive.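 How the source made its calls: active = MAPPIT score above the 99th percentile of random reference set scores in the same batch; inactive = at or below it.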
# Columns and labels:
# Assay in all cases: MAPPIT interaction score (arbitrary units); higher = stronger binary interaction signal, active = hit call of the paper
# CG17217 = conditions: MAPPIT configuration: N-N; pair source set: Finley_Y2H
# PIG-T = conditions: MAPPIT configuration: N-N; pair source set: DPIM
# Prosalpha6T = conditions: pair source set: Lit-BM-16
# Prosbeta3 = conditions: MAPPIT configuration: N-C; pair source set: Lit-BM-16
# Rpt2 = conditions: pair source set: Lit-BM-16
# Rpt4 = conditions: pair source set: Lit-BM-16
# CG17162 = conditions: MAPPIT configuration: N-C
# CG17224 = conditions: MAPPIT configuration: N-N; pair source set: Finley_Y2H
# CG15576 = conditions: MAPPIT configuration: N-N; pair source set: Curagen_low_conf
# CG17598 = conditions: MAPPIT configuration: N-N; pair source set: Lit-BM-16
# CG15728 = conditions: MAPPIT configuration: N-C; pair source set: screen_3
# CG17776 = conditions: MAPPIT configuration: N-N; pair source set: Lit-BS-16
# CG1789 = conditions: MAPPIT configuration: N-N; pair source set: Finley_Y2H
# Mnt = conditions: pair source set: Lit-BM-16
# CG17991 = conditions: MAPPIT configuration: N-C; pair source set: screen_3
# sina = conditions: MAPPIT configuration: N-N; pair source set: screen_2
# CG17770 = conditions: pair source set: RRS
# CG16904 = conditions: MAPPIT configuration: N-N; pair source set: Curagen_low_conf
# CG2865 = conditions: MAPPIT configuration: N-N; pair source set: Curagen_low_conf
# Cul3 = conditions: pair source set: Lit-BM-16
# puc = conditions: pair source set: Lit-BM-16
# spir = conditions: MAPPIT configuration: N-N; pair source set: Curagen_low_conf
# CG15529 = conditions: MAPPIT configuration: N-C; pair source set: screen_4
# 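Further: HEK293T cells with Epo stimulation, STAT-responsive firefly luciferase reporter, fold induction versus unstimulated cells divided by the larger fold induction of two negative controls lacking either bait or prey.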
binder,measurement,setting,value
Prosalpha2 (protein) MATERYSFSLTTFSPSGKLVQLEYALAAVSGGAPSVGIIASNGVVIATENKHKSPLYEQHSVHRVEMIYNHIGMVYSGMGPDYRLLVKQARKIAQTYYLTYKEPIPVSQLVQRVATLMQEYTQSGGVRPFGVSLLICGWDNDRPYLYQSDPSGAYFAWKATAMGKNAVNGKTFLEKRYSEDLELDDAVHTAILTLKEGFEGKMTADNIEIGICDQNGFQRLDPASIKDYLASIP,MAPPIT interaction score,CG17217,1.84
same,MAPPIT interaction score,PIG-T,0.383
same,MAPPIT interaction score,Prosalpha6T; MAPPIT configuration: N-C,2.29
same,MAPPIT interaction score,Prosalpha6T; MAPPIT configuration: N-N,-0.206
same,MAPPIT interaction score,Prosbeta3,1.69
same,MAPPIT interaction score,Rpt2; MAPPIT configuration: N-C,-1.15
same,MAPPIT interaction score,Rpt2; MAPPIT configuration: N-N,0.523
same,MAPPIT interaction score,Rpt4; MAPPIT configuration: N-C,0.723
same,MAPPIT interaction score,Rpt4; MAPPIT configuration: N-N,-0.155
p38c (protein) MPEFVRVAINESLWEFPDIYEFVRFLGGGSFGQVAKVRLRGTENYFAMKRLMRPFEREEDAKGTYREIRLLKHMNHRNVISLLNVFHPPAHNMMEFQQVYLVTHLMDADLHRYSRSKRMSDQEIRIILYQILRGLKYIHSAGVVHRDLKPCNIAVNGNSEVRILDFGLSRMCADKMTDHVGTMWYLAPEIIFLRGQYTKAIDVWSVGCILAELITDRVLFRGENYVSQIRCLINIMGTPTREFITGISMERSRNYLEGYPLRQRCDFHHLFMGYDVQAIDLMEKMLEMVPEKRITAAEAMLHPYLRDLIEPHHHAEDTAPVYDQNFENMVLPVKCWKELVSHEIRNFRPDQLDLHF,MAPPIT interaction score,CG17162; pair source set: screen_3,0.769
Ddc (protein) MSHIPISNTIPTKQTDGNGKANISPDKLDPKVSIDMEAPEFKDFAKTMVDFIAEYLENIRERRVLPEVKPGYLKPLIPDAAPEKPEKWQDVMQDIERVIMPGVTHWHSPKFHAYFPTANSYPAIVADMLSGAIACIGFTWIASPACTELEVVMMDWLGKMLELPAEFLACSGGKGGGVIQGTASESTLVALLGAKAKKLKEVKELHPEWDEHTILGKLVGYCSDQAHSSVERAGLLGGVKLRSVQSENHRMRGAALEKAIEQDVAEGLIPFYAVVTLGTTNSCAFDYLDECGPVGNKHNLWIHVDAAYAGSAFICPEYRHLMKGIESADSFNFNPHKWMLVNFDCSAMWLKDPSWVVNAFNVDPLYLKHDMQGSAPDYRHWQIPLGRRFRALKLWFVLRLYGVENLQAHIRRHCNFAKQFGDLCVADSRFELAAEINMGLVCFRLKGSNERNEALLKRINGRGHIHLVPAKIKDVYFLRMAICSRFTQSEDMEYSWKEVSAAADEMEQEQ,MAPPIT interaction score,CG17224,0.0861
Yp3 (protein) MMSLRICLLATCLLVAAHASKDASNDRLKPTKWLTATELENVPSLNDITWERLENQPLEQGAKVIEKIYHVGQIKHDLTPSFVPSPSNVPVWIIKSNGQKVECKLNNYVETAKAQPGFGEDEVTIVLTGLPKTSPAQQKAMRRLIQAYVQKYNLQQLQKNAQEQQQQLKSSDYDYTSSEEAADQWKSAKAASGDLIIIDLGSTLTNFKRYAMLDVLNTGAMIGQTLIDLTNKGVPQEIIHLIGQGISAHVAGAAGNKYTAQTGHKLRRITGLDPAKVLSKRPQILGGLSRGDADFVDAIHTSTFAMGTPIRCGDVDFYPNGPSTGVPGSENVIEAVARATRYFAESVRPGSERNFPAVPANSLKQYKEQDGFGKRAYMGLQIDYDLRGDYILEVNAKSPFGQRSPAHKQAAYHGMHHAQN,MAPPIT interaction score,CG15576,0.532
B-H1 (protein) MKDSMSILTQTPSEPNAAHPQLHHHLSTLQQQHHQHHLHYGLQPPAVAHSIHSTTTMSSGGSTTTASGIGKPNRSRFMINDILAGSAAAAFYKQQQHHQQLHHHNNNNNSGSSGGSSPAHSNNNNNINGDNCEASNVAGVGVLPSALHHPQPHPPTHPHTHPHALMHPHGKLGHFPPTAGGNGLNVAQYAAAMQQHYAAAAAAAAARNNAAAAAAAAAAAAAAGVAAPPVDGGVDGGVGLAPPAGGDLDDSSDYHEENEDCDSGNMDDHSVCSNGGKDDDGNSVKSGSTSDMSGLSKKQRKARTAFTDHQLQTLEKSFERQKYLSVQERQELAHKLDLSDCQVKTWYQNRRTKWKRQTAVGLELLAEAGNFAAFQRLYGGSPYLGAWPYAAAAGAAHGATPHTNIDIYYRQAAAAAAMQKPLPYNLYAGVPSVGVGVGVGVGPAPFSHLSASSSLSSLSSYYQSAAAAASAANPGGPHPVAPPPSVGGGSPPSGLVKPIPAHSASASPPPRPPSTPSPTLNPGSPPGRSVDSCSQSDDEDQIQV,MAPPIT interaction score,CG17162; pair source set: screen_4,4.06 (active)
Rab2 (protein) MSYAYLFKYIIIGDTGVGKSCLLLQFTDKRFQPVHDLTIGVEFGARMITIDGKQIKLQIWDTAGQEAFRSITRSYYRGAAGALLVYDITRRETFNHLTTWLEDARQHSNSNMVIMLIGNKSDLDSRREVKKEEGEAFAREHGLVFMETSARTAANVEEAFINTAKEIYEKIQEGVFDINNEANGIKIGQQHSPTNPSLPGAGGAAGAANSGCC,MAPPIT interaction score,CG17598,1.18
REPTOR-BP (protein) MADMEIQSNKMSITEETQVQTRKECGKRGRKPGRKTSTEKLDMKAKLERSRQSARECRARKKLRYQYLEELVADREKAVVALRTELERLIQWNNQLSESNTPTNNDQLLQELGILKQE,MAPPIT interaction score,CG15728,1.49
same,MAPPIT interaction score,CG17776,-0.21
TrxT (protein) MVYPVRNKDDLDQQLILAEDKLVVIDFYADWCGPCKIIAPKLDELAHEYSDRVVVLKVNVDENEDITVEYNVNSMPTFVFIKGGNVLELFVGCNSDKLAKLMEKHAGVYTDEAADVKAVHIDGECIVDLTAESSESDNDNNNVNEVSAHDENAVLEH,MAPPIT interaction score,CG17162; pair source set: screen_4,1.51
Max (protein) MSMSDDDRDIDIESDEDGDSDTGLGSSRHTNTANFTQAEKRAHHNALERRRRDHIKESFTNLREAVPTLKGEKASRAQILKKTTECIQTMRRKISENQKDIEEIKRQNNIIAKQIQALESSNGDQFSEFLSDEEVGSEEADDEDLDQDFSRRNKKMKTFHA,MAPPIT interaction score,CG1789,0.0947
same,MAPPIT interaction score,Mnt; MAPPIT configuration: N-C,4.14 (active)
same,MAPPIT interaction score,Mnt; MAPPIT configuration: N-N,5.94 (active)
ben (protein) MSSLPRRIIKETQRLMQEPVPGINAIPDENNARYFHVIVTGPNDSPFEGGVFKLELFLPEDYPMSAPKVRFITKIYHPNIDRLGRICLDVLKDKWSPALQIRTILLSIQALLSAPNPDDPLANDVAELWKVNEAEAIRNAREWTQKYAVED,MAPPIT interaction score,CG17991,0.127
same,MAPPIT interaction score,sina,0.428
Rtf1 (protein) MGKRRTQSLIDSNSSDSDSESETNLESDLMSLAKKRKKPQTAAKSSSRSDSDSDWANNKAGAPSSKKKKRQKPSRDSSSSESNWDDDSQDERQPARQSPAQTQQEHKPPEQASQPAQLSEQEEGEVSDSDSDKSKSNSSSSGSDSSSSSSSSDSEFDDGFDDDLMGDDEDRRRLNGLSEKERETEIYKRIEQREIMRTRWEIERKLKLARRGEKNQEKSKNKGERAKKKKEKREKKARKAREAQAPLPTQASTSTLLDVEPKPSNEVRSASPLSTPALNRDAASTSAAVASIMPDDAASSAGVSDYFDHKERSKERKKNVEANKTDDKRSNAMALLKAKREGKAKREEEEAKRMAEKDRDDDKEELDSVSGCKSAVKLKASEIYSDDSGSSDWDEEEKPAGKRSRSNSSKASSESEDEEKAPQRPVFITTREDLNKLRLSRYKMERFVNLPIFESTVLNCFVRISIGNNGQKPVYRVAEIVGVVETGKIYSLGTTRTNRGLRLKHGTQERVFRLEFISNQEFTENEFNKWNEVCQQSHVQMPTIDLIAIKQNDIKKALNYEFKDEDVDKIVEEKNRFRNRPTNYAMKKTCLMKERDAAMLRGDYDIAQDLGQQIDELENRASELDKRRSHTLNLISYINDRNRKKNVEDAEKAILEEARANKGLKISDPFTRRITQPRMGFKGAKKDEDDMQLAPLPPPPPGKKRPNEAGTSSASVRSTDSKDYSLYSLHDFDIDLDVPLPVNTNSVPKPASKPAETVSKRSLNLEDYKKKRGLI,MAPPIT interaction score,CG17770; MAPPIT configuration: N-C,0.216
same,MAPPIT interaction score,CG17770; MAPPIT configuration: N-N,-0.281
Nedd8 (protein) MLIKVKTLTGKEIEIDIEPTDKVDRIKERVEEKEGIPPQQQRLIFSGKQMNDDKTAADYKVQGGSVLHLVLALRGGDSILTPCV,MAPPIT interaction score,CG15576,1.7
rdx (protein) MFEPYVKIKKKRSVNEIYENENLEQQQHHLQQQQQQPATSDNCCCENGEPQNAPEVATATVAATSVAATSAAATVATGAAASSSSSGNCSRLQQLISTPPVLLRRSSLQQQQHQQQQHHPHTPAATATPPQQQQQQQAAPSVLQQHLGHLNYESGATAAAAATAAAAAATVATSRSGSATLAQHLATPSNILQAAFGSSNLQHILTRSAPSPSSSAISSNNCSSACAGNTHYNGGNSNSGSSSSNSNHHSNSIIASRLFGAASSSSSSSSSSASASSSSVAASSSSSSHHLHSHHSALTNSITNRINQSIRRHLNQQQHHHPLSASSSSASASPSASTSSSSSYQQSSVQQQHYNCAHPAQQQQHHHHHHSSSSSSSSSSSSSHHHHNSSSSSNSNNQQQPQQSPLCLVLLVKCPNSKEFCNAAANFCDKRLPVNECQASQTARVTSNLHASSSTMAVSRVPSPPLPEVNTPVAENWCYTQVKVVKFSYMWTINNFSFCREEMGEVLKSSTFSAGANDKLKWCLRVNPKGLDEESKDYLSLYLLLVSCNKSEVRAKFKFSILNAKREETKAMESQRAYRFVQGKDWGFKKFIRRDFLLDEANGLLPEDKLTIFCEVSVVADSVNISGQSNIVQFKVPECKLSEDLGNLFDNEKFSDVTLSVGGREFQAHKAILAARSDVFAAMFEHEMEERKLNRVAITDVDHEVLKEMLRFIYTGKAPNLEKMADDLLAAADKYALEKLKVMCEEALCVNLSVETAAETLILADLHSADQLKAQTIDFINTHATDVMETSGWQNMITTHSHLIAEAFRALATQQIPPIGPPRKRVKMS,MAPPIT interaction score,CG16904,-0.125
same,MAPPIT interaction score,CG2865,-0.131
same,MAPPIT interaction score,Cul3; MAPPIT configuration: N-C,1.12
same,MAPPIT interaction score,Cul3; MAPPIT configuration: N-N,0.911
same,MAPPIT interaction score,puc; MAPPIT configuration: N-C,0.404
same,MAPPIT interaction score,puc; MAPPIT configuration: N-N,0.467
same,MAPPIT interaction score,spir,0.125
CG3817 (protein) MALLTEKRVKKTHAPASDSSPEESDSEGSQNSASEAEGNAGWADSIQKVLKTTKPKTQKKTVLARAKKSQAAVRFQKDAANKKPGFDFEIEKADVKEEDEGDNHEDEKPQASALDATLTKQQRKNVPLQLRVKPSFRDMERERTLRKVATRGVVQFFNAVRIQQKDLQQQLEEAGPLDSRQDAVLNNINKRKFLDVLMSGKRAKSTPVDNAVKKEEQETDDDDEDKGSSGKKKSEWSVLREDFMTNKKIKHWDEEDDDEEGHNDEADDSDYDDGEE,MAPPIT interaction score,CG15529,1.02

# From the supplement of paper PMC10105736
